Rows were chosen to be rich in hits. Some 5.2% of all compounds tested hit in one or more screens of this group.
SMARCA2 act – activators of SMARCA2 function; MG213 cells, MMTV-luciferase reporter, dexamethasone, overnight; activation, % at 9.1 µM; hit rate 1% among 370,000; AID 652017; in the data active = activation above about 7.8%;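 also: 0% = vehicle wells and 100% = reference activator wells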
NadD inh – NadD (S. aureus) enzyme inhibition; purified NadD enzyme, colorimetric absorbance read-out; inhibition, % at 20 µM; hit rate 0.78% among 360,000; in the data active = inhibition above about 26%
SKN-1 block – C. elegans SKN-1 inhibition; C. elegans VP596 Pgst-4::GFP/RFP ratio, acrylamide-induced, 24 h; hit rate 0.49% among 360,000; AID 624304; inhibition, % at 21.8 µM;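 active = interference check ratio from 0.5 to 1.5 plus GFP to RFP signal ratio inhibition reaching or exceeding a fixed threshold, cut at about 30% in these data, passing the limit was not always enough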
Vif imaging – inhibitors of HIV Vif; hit rate 0.35% among 340,000; HEK293T cells, Vif self-association by quenched fluorescence, imaging, 24 h; inhibition, % at 7.49 µM; in the data active = inhibition above about 50%, passing the limit was not always enough
esBAF inh – SWI/SNF esBAF complex inhibition | hit rate 2% among 350,000 | mouse ES cells, Bmi1-luciferase knock-in reporter, 24 h; 100% = twice the neutral-well signal | reporter increase, % at 12.5 µM | AID 602393; in the data active = activation above about 40%;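 also: 0% = median of the plate's neutral control wells and 100% = double that signal; a rise in the Bmi1 reporter signal indicates esBAF inhibition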
NR3A LBD binder – modulators (binders) of human NR3A ligand-binding domain; NR3A LBD differential scanning fluorimetry, Tm shift; 0% = protein alone, 100% = glycine-bound protein; Tm shift relative to glycine control, % at 25 µM; hit rate 2.5% among 340,000; AID 1259313;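 active = melting temperature shift of at least 10% of the positive control shift, at one fixed dose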
Numbers without * were called inactive.

`O=[N+]([O-])c1ccc2cn(-c3ccccc3)nc2c1` gave SMARCA2 act 6.9, NadD inh -4.4, SKN-1 block 56.8*, Vif imaging 6.5, esBAF inh 61.0* and NR3A LBD binder -0.4.
`COc1ccc(CN(CC2CCC(C(=O)O)CC2)C(=S)Nc2ccc(C)c(Cl)c2)cc1` (stereo not given) gave SMARCA2 act -4.8, NadD inh 3.8, SKN-1 block 0.2, Vif imaging 4.4, esBAF inh 8.4 and NR3A LBD binder -12.0.
O=C1[C@H](Cc2ccccc2)NCCCC[C@H](c2ccc(Cl)cc2)N1Cc1ccccc1 was read as SMARCA2 act 0.9, NadD inh 0.6, SKN-1 block -24.1, Vif imaging -1.3, esBAF inh -4.0 and NR3A LBD binder 10.1*.
C[C@@H]1CN([C@H](C)CO)S(=O)(=O)c2ccc(-c3cccnc3)cc2O[C@@H]1CN(C)C(=O)C1CCC1 was read as esBAF inh 3.8.
CCCSc1nsc(NC(=O)C(c2ccccc2)c2ccccc2)n1 was read as NadD inh -1.7, SKN-1 block -12.2, Vif imaging -0.8, esBAF inh -9.3 and NR3A LBD binder 17.9*.
For Nc1nc(-c2c[nH]c3ccccc23)cs1 the results were SMARCA2 act 3.8, NadD inh 7.0, SKN-1 block 25.3, esBAF inh -1.1 and NR3A LBD binder -2.8.
`C[C@H]1CN([C@@H](C)CO)S(=O)(=O)c2ccc(-c3ccccc3)cc2O[C@@H]1CN(C)Cc1ccncc1` gave esBAF inh -7.9.
`O=C(C[C@@H]1CC[C@@H](NS(=O)(=O)c2ccc(F)cc2)[C@H](CO)O1)NC1CCCCC1` gave esBAF inh 1.0.
Screening Cc1ccc(NC(=O)Nc2cccc([N+](=O)[O-])c2)cc1F returned SMARCA2 act -7.4, NadD inh -4.0, SKN-1 block 8.8 and NR3A LBD binder 34.1*.
Screening Cc1cccc(N=C2NC(=O)/C(=C\c3cccs3)S2)c1 returned SMARCA2 act 7.9*, NadD inh 2.7, SKN-1 block 0.1, Vif imaging 2.0 and NR3A LBD binder -2.4.
`C[C@@H]1CN([C@@H](C)CO)C(=O)c2cc(C#Cc3ccncc3)cnc2O[C@H]1CN(C)Cc1ccncc1` gave esBAF inh 3.5.
O=C(/C=C/c1ccccc1F)c1cccc([N+](=O)[O-])c1 was read as SMARCA2 act -1.9, NadD inh 2.3, SKN-1 block 8.8, Vif imaging 1.3 and NR3A LBD binder 18.8*.
Screening Cc1noc(C)c1NC(=O)Nc1ccc2c(c1)C(=O)N([C@@H](C)CO)C[C@@H](C)[C@@H](CN(C)CC1CCCCC1)OCCCC[C@@H](C)O2 returned esBAF inh -1.6.
C[C@H](CO)N1C[C@H](C)[C@H](CN(C)C(=O)Nc2ccc(F)cc2)Oc2ccc(N(C)C)cc2C1=O was read as esBAF inh -2.9.
For Cc1nn(CCCC(=O)NCc2ccc(Cl)cc2)c(C)c1[N+](=O)[O-] the results were SMARCA2 act 0.1, NadD inh -9.8, SKN-1 block 10.8, Vif imaging 4.2 and NR3A LBD binder 11.8*.
Screening Cc1ccccc1-c1nc(-c2cccnc2)no1 returned SMARCA2 act 1.5, NadD inh 2.8, SKN-1 block 17.5, Vif imaging 8.3, esBAF inh 9.3 and NR3A LBD binder 0.5.
Screening CCn1c(O)c(/C=N/n2cnnc2)sc1=S returned SMARCA2 act 2.4, NadD inh 5.5, SKN-1 block 2.1, Vif imaging -0.3, esBAF inh -8.2 and NR3A LBD binder -0.5.
COc1nnc(-c2ccc(C(=O)N3C[C@@H]4C[C@H](C3)c3cccc(=O)n3C4)cc2)c2ccccc12 was read as SMARCA2 act -1.4, NadD inh -4.3, SKN-1 block -12.2, Vif imaging -1.9 and NR3A LBD binder 1.5.
CO[C@@H]1CC[C@H]2CCOc3ccc(C#N)cc3C(=O)N(C)C[C@H](C)C(=O)N(C)C[C@@H]1O2 was read as esBAF inh -2.2.
CS(=O)(=O)c1ccc2nc(NC(=O)Nc3ccc(Cl)cc3)sc2c1 was read as SMARCA2 act -1.5, NadD inh 11.6, SKN-1 block -20.4, Vif imaging 10.7 and NR3A LBD binder 27.6*.
For Cc1ccc(C(=O)OCC(=O)c2c(N)n(C)c(=O)n(C)c2=O)cc1S(=O)(=O)N1CCCCC1 the results were SMARCA2 act -3.0, NadD inh -0.7, SKN-1 block 7.0, Vif imaging -3.4 and NR3A LBD binder 10.2*.
`O=C(NCC[C@H]1CC[C@H](NC(=O)Nc2cc(F)ccc2F)[C@H](CO)O1)Nc1ccc(Cl)cc1` gave esBAF inh 42.7*.
`COc1ccc(C(=O)Nc2cccc(OC(=O)c3ccc(C)c(C)c3)c2)cc1` gave SMARCA2 act 2.5, NadD inh -2.2, SKN-1 block 41.7*, Vif imaging 42.4, esBAF inh 21.6 and NR3A LBD binder -20.3.
`CC(C)(C)c1ccc(-c2nnc(NC(=O)c3ccccc3)s2)cc1` gave SMARCA2 act 0.1, NadD inh -0.6, SKN-1 block -5.6, Vif imaging 3.4, esBAF inh 49.3* and NR3A LBD binder -5.3.
Cc1ccc(S(=O)(=O)N2CCC(C(=O)NCc3ccccc3CN3CCCC3)CC2)cc1 was read as SMARCA2 act 0.6, NadD inh -6.5, SKN-1 block -21.6, Vif imaging 2.1, esBAF inh 3.0 and NR3A LBD binder 0.2.
Screening Cc1ccc(NC(=O)C2CCN(S(=O)(=O)c3cc([N+](=O)[O-])ccc3Cl)CC2)nc1 returned SMARCA2 act -4.0, NadD inh 2.7, SKN-1 block -0.4, Vif imaging -0.2, esBAF inh -28.2 and NR3A LBD binder -1.1.
Screening CO[C@@H]1CN(C)C(=O)c2cc(NS(C)(=O)=O)ccc2OC[C@@H](C)N(Cc2ccccn2)C[C@@H]1C returned esBAF inh 0.7.
Screening COc1ccc(OCc2cnc(Cl)s2)cc1 returned SMARCA2 act 2.4, NadD inh 3.4, SKN-1 block 20.5, Vif imaging 54.5*, esBAF inh 28.8 and NR3A LBD binder 3.2.
Screening Cc1nn2cc(-c3ccc(Cl)cc3)cnc2c1Cl returned SMARCA2 act -0.7, NadD inh -2.2, SKN-1 block -4.5, Vif imaging -3.3, esBAF inh 72.4* and NR3A LBD binder 0.1.
For C[C@@H]1CCCCO[C@@H](CN(C)Cc2ccc(C(=O)O)cc2)[C@@H](C)CN([C@H](C)CO)C(=O)c2cc(NS(=O)(=O)c3ccccc3)ccc2O1 the results were esBAF inh -0.1.

From PubChem
